Measured values reported in article PMC7862700, “An all-to-all approach to the identification of sequence-specific readers for epigenetic DNA modifications on cytosine”.

Tests used:
Test in all cases: DAPPL (digital affinity profiling via proximity ligation, sequencing); 10 mM Tris-HCl pH 7.5, 50 mM NaCl, 1 mM DTT, 4% glycerol, room temperature, 30 min; GST-TFs on glutathione beads, 16-mer random dsDNA library, 0.1% formaldehyde crosslink after washing; high values mean tight binding
[1] = target: T1, FLI1 (Homo sapiens, UniProt Q01543 1-452); details: protein: recombinant; tags: N-terminal GST; dsDNA, one strand shown
T1 sequence: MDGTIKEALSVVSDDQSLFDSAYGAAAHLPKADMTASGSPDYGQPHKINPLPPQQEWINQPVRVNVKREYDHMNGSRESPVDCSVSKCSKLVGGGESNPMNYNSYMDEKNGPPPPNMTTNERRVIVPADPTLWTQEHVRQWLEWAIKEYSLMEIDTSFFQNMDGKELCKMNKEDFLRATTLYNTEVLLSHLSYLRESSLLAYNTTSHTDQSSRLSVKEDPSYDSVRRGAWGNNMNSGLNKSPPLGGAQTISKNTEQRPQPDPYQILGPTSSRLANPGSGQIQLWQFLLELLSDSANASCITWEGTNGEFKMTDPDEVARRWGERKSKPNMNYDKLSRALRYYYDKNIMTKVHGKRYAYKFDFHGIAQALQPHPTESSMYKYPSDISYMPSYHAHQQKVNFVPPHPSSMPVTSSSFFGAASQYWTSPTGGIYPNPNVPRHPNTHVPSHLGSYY
In short: (§1)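 Each value of binding signal is a hexamer's read frequency for a factor divided by the same hexamer's frequency in the tag-only sample. Barcoded, bead-captured GST fusions of human transcription factors made in yeast were pooled with that sample and incubated with 200 nmole of a random double-stranded 16-mer DNA library in Tris/NaCl/DTT/glycerol buffer at room temperature for 30 min. Washing, 0.1% formaldehyde crosslinking, proximity ligation, PCR and Illumina NextSeq500 sequencing followed.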

[2] = target: T2, ELK1 (Homo sapiens, UniProt P19419 1-428); details: protein: recombinant; tags: N-terminal GST; dsDNA, one strand shown
T2 sequence: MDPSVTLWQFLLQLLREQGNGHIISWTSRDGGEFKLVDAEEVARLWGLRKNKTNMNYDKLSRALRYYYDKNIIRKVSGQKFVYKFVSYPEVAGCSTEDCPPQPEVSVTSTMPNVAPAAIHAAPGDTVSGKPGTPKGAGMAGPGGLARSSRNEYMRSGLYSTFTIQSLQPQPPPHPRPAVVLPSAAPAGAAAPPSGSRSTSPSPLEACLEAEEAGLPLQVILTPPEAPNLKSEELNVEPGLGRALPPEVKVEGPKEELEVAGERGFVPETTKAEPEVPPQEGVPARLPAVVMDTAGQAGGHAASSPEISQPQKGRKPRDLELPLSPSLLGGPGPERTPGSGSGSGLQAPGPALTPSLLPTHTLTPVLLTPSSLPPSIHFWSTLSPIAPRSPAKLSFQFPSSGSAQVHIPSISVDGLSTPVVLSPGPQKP
In short: as §1

[3] = target: T3, GABPA (Homo sapiens, UniProt Q06546 1-454); details: protein: recombinant; tags: N-terminal GST; dsDNA, one strand shown
T3 sequence: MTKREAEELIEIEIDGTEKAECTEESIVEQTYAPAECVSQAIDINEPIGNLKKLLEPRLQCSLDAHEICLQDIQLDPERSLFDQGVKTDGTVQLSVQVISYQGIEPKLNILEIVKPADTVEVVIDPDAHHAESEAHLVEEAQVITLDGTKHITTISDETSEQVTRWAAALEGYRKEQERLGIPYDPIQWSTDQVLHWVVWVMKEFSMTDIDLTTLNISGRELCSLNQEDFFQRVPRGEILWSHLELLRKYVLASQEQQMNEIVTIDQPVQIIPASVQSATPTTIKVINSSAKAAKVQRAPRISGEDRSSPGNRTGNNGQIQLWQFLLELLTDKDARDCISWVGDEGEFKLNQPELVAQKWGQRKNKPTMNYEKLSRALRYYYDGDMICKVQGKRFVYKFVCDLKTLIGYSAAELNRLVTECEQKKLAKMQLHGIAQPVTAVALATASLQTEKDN
In short: as §1

[4] = target: T4, ERG (Homo sapiens, UniProt P11308 1-479); details: protein: recombinant; tags: N-terminal GST; dsDNA, one strand shown
T4 sequence: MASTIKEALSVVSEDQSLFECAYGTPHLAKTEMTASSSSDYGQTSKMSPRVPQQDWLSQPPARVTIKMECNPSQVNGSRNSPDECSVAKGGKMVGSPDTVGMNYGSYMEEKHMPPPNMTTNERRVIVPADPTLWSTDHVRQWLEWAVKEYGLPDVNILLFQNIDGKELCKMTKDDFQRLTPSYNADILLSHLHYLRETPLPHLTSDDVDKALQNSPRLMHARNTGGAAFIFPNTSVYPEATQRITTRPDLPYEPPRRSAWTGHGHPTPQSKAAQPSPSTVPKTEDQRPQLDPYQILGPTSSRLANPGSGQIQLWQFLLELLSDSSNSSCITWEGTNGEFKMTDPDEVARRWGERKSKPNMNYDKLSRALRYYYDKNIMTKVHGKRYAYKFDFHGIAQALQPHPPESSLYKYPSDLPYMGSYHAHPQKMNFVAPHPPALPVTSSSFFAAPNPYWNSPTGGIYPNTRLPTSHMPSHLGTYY
In short: as §1

[5] = target: ELF1 (Homo sapiens, UniProt P32519 1-619); details: protein: recombinant; tags: N-terminal GST; dsDNA, one strand shown
Sequence of ELF1 (P32519 whole entry): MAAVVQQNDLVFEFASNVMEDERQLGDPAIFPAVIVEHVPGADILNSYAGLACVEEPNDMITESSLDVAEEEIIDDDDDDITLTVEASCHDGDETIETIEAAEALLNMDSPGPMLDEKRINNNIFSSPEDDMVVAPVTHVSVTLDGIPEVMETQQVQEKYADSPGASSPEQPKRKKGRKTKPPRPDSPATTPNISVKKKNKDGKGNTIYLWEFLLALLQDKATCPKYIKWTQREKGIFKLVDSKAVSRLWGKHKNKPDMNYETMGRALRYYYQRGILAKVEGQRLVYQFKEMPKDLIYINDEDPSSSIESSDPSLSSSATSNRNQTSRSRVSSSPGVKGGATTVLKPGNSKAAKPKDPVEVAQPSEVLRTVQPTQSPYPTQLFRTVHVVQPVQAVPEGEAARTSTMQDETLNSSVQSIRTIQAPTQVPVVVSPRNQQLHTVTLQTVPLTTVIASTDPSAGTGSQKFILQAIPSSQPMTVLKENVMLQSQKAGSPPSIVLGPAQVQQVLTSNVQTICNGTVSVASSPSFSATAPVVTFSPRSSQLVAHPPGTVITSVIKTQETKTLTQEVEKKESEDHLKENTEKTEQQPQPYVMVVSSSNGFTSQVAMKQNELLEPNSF
In short: as §1

[6] = target: T5, EHF (Homo sapiens, UniProt Q9NZC4 1-300); details: protein: recombinant; tags: N-terminal GST; dsDNA, one strand shown
T5 sequence: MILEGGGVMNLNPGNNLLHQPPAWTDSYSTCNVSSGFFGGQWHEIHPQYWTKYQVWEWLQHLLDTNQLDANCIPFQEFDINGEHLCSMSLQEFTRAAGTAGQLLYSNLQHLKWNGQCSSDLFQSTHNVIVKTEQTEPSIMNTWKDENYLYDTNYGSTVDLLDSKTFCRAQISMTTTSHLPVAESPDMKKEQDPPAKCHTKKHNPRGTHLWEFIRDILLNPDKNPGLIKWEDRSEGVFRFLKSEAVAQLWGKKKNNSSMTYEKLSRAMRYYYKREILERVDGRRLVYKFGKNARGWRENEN
In short: as §1

[7] = target: SPI1 (Homo sapiens, UniProt P17947 1-270); details: protein: recombinant; tags: N-terminal GST; dsDNA, one strand shown
In short: as §1

[8] = target: SPIB (Homo sapiens, UniProt Q01892 1-262); details: protein: recombinant; tags: N-terminal GST; dsDNA, one strand shown
Sequence of SPIB (Q01892 whole entry): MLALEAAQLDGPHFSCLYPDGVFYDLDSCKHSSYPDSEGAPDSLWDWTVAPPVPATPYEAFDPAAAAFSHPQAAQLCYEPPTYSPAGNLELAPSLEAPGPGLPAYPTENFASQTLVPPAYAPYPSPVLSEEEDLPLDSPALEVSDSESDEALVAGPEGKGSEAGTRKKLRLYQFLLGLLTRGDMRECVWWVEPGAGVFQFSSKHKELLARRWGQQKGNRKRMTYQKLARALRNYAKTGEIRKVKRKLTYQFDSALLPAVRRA
In short: as §1

[9] = target: T6, ELK3 (Homo sapiens, UniProt P41970 1-407); details: protein: recombinant; tags: N-terminal GST; dsDNA, one strand shown
T6 sequence: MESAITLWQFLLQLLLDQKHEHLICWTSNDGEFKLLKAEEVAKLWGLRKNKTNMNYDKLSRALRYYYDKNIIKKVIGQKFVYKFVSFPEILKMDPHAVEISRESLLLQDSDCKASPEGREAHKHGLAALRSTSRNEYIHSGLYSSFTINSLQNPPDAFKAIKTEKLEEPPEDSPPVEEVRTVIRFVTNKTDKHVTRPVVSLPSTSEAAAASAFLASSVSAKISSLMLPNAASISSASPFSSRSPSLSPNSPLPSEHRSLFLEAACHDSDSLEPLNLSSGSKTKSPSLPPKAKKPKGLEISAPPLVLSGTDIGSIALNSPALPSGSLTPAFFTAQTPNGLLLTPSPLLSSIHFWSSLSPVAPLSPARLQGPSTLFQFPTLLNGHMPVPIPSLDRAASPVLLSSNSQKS
In short: as §1

[10] = target: T7, FEV (Homo sapiens, UniProt Q99581 1-238); details: protein: recombinant; tags: N-terminal GST; dsDNA, one strand shown
T7 sequence: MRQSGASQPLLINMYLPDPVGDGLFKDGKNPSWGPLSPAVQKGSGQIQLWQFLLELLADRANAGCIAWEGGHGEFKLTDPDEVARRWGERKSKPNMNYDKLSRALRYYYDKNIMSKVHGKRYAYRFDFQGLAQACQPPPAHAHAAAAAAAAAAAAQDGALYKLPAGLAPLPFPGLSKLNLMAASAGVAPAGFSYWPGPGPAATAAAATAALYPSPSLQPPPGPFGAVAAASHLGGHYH
In short: as §1

[11] = target: ETV5 (Homo sapiens, UniProt P41161 1-510); details: protein: recombinant; tags: N-terminal GST; dsDNA, one strand shown
Sequence of ETV5 (P41161 whole entry): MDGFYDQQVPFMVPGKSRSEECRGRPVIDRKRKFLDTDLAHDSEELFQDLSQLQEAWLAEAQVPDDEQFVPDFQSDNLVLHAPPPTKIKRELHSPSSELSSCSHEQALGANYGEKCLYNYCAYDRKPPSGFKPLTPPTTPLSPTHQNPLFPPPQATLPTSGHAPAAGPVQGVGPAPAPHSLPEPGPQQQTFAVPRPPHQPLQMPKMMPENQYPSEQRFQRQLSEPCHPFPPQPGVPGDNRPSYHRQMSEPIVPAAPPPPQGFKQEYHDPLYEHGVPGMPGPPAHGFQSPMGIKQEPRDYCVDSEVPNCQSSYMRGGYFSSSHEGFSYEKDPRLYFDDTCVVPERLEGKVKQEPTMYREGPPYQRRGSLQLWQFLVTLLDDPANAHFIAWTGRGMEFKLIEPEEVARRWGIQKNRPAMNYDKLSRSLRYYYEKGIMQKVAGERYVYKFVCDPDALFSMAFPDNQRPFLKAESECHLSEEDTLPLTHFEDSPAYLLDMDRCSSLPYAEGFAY
In short: as §1

[12] = target: HSF1 (Homo sapiens, UniProt Q00613 1-529); details: protein: recombinant; tags: N-terminal GST; chain copies: 3; dsDNA, one strand shown
Sequence of HSF1 (Q00613 whole entry): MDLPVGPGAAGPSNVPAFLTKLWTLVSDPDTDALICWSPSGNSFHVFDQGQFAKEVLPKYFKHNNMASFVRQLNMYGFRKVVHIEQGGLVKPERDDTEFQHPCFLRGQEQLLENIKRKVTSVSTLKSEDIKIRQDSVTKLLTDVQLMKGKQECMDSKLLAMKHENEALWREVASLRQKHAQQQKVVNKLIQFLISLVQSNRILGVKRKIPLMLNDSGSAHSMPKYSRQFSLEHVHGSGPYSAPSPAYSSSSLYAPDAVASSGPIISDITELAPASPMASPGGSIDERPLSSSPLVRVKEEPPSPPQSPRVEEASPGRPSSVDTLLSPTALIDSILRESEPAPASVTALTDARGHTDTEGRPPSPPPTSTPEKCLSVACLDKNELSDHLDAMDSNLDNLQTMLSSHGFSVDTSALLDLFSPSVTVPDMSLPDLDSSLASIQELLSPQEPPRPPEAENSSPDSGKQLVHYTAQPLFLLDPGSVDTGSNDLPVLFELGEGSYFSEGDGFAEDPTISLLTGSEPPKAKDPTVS
In short: as §1

[13] = target: T8, SPIC (Homo sapiens, UniProt Q8N5J4 1-248); details: protein: recombinant; tags: N-terminal GST; dsDNA, one strand shown
T8 sequence: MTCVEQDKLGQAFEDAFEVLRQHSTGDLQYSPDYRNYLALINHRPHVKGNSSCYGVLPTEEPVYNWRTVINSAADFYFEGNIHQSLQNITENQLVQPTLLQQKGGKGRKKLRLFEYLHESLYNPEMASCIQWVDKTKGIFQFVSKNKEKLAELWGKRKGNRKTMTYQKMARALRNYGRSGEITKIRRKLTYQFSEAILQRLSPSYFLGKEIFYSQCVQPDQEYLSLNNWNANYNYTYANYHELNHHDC
In short: as §1

[14] = target: ELF4 (Homo sapiens, UniProt Q99607 1-663); details: protein: recombinant; tags: N-terminal GST; dsDNA, one strand shown
Sequence of ELF4 (Q99607 whole entry): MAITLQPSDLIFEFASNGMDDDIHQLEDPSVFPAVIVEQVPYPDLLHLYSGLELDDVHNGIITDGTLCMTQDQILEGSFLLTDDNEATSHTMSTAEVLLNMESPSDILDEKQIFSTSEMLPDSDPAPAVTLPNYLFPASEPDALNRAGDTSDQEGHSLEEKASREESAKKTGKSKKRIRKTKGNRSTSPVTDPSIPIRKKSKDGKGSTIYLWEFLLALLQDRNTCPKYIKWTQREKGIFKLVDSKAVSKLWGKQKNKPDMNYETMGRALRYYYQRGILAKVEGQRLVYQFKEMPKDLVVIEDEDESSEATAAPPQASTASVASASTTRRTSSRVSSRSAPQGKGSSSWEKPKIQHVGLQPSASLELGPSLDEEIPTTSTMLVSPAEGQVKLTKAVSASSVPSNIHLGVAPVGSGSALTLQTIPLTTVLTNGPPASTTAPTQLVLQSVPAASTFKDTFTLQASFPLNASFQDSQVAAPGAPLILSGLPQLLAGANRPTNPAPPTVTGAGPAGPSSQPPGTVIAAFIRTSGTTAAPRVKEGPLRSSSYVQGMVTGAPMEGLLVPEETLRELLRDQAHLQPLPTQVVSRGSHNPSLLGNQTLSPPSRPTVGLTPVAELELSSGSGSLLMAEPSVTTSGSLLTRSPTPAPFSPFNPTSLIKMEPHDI
In short: as §1

[15] = target: T9, ELK4 (Homo sapiens, UniProt P28324-2 1-405); details: protein: recombinant; tags: N-terminal GST; dsDNA, one strand shown
T9 sequence: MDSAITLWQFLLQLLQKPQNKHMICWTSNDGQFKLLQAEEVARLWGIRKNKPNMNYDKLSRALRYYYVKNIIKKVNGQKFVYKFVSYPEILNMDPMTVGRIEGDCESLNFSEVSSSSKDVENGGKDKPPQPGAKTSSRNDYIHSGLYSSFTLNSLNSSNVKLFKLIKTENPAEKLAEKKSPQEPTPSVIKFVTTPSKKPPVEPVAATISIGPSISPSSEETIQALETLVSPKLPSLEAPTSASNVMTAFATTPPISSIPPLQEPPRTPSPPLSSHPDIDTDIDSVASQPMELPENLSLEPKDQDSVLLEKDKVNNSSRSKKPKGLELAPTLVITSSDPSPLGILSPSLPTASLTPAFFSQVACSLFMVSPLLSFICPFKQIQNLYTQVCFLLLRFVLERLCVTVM
In short: as §1

[16] = target: T10, ETV2 (Homo sapiens, UniProt O00321 1-342); details: protein: recombinant; tags: N-terminal GST; dsDNA, one strand shown
T10 sequence: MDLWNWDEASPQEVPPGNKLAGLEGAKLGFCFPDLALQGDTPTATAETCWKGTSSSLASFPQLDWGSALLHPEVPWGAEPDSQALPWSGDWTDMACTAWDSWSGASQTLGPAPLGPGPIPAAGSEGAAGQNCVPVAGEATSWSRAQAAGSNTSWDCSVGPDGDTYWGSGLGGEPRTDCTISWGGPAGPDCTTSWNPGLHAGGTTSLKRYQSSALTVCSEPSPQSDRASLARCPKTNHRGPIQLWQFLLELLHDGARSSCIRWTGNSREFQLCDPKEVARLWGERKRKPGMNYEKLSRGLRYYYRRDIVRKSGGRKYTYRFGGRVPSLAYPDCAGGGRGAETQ
In short: as §1

[17] = target: T11, ELF3 (Homo sapiens, UniProt P78545 1-371); details: protein: recombinant; tags: N-terminal GST; dsDNA, one strand shown
T11 sequence: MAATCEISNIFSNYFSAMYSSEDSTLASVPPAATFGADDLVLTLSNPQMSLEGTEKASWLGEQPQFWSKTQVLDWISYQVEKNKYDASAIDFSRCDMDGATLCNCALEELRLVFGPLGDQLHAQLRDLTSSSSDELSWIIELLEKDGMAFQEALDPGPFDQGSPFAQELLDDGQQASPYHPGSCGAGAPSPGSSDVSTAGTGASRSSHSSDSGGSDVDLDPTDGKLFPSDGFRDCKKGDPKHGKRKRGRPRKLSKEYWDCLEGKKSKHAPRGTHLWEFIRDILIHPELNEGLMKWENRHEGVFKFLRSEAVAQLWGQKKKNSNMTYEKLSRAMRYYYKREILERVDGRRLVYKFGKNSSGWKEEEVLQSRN
In short: as §1

[18] = target: CRX (Homo sapiens, UniProt O43186 1-299); details: protein: recombinant; tags: N-terminal GST; dsDNA, one strand shown
Sequence of CRX (O43186 whole entry): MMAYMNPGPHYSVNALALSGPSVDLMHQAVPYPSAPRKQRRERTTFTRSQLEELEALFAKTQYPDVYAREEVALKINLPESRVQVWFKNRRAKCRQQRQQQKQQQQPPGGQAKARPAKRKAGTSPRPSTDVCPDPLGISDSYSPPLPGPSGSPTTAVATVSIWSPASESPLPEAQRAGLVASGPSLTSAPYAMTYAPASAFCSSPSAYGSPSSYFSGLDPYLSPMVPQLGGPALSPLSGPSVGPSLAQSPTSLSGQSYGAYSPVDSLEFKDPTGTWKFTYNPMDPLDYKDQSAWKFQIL
In short: as §1

[19] = target: ETV1 (Homo sapiens, UniProt P50549 1-477); details: protein: recombinant; tags: N-terminal GST; dsDNA, one strand shown
Sequence of ETV1 (P50549 whole entry): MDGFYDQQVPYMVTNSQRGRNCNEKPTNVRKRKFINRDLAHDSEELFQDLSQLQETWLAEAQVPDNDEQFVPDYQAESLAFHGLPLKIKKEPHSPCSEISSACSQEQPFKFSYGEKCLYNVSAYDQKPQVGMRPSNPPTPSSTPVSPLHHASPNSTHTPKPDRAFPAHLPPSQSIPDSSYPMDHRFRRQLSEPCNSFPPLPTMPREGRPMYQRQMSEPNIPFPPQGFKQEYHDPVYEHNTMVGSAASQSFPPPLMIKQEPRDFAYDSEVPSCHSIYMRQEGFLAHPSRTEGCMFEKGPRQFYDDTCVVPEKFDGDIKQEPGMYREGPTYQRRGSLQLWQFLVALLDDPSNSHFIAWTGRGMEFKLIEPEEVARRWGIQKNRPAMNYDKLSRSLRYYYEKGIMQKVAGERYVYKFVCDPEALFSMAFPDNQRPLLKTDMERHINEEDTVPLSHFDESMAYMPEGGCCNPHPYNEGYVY
In short: as §1

Sequence: AGATTC
- binding signal [1]: 1.15 fold enrichment (6-mer frequency, TF over GST control)
- binding signal [2]: 1.14 fold enrichment (6-mer frequency, TF over GST control)
- binding signal [3]: 1.16 fold enrichment (6-mer frequency, TF over GST control)
- binding signal [4]: 1.19 fold enrichment (6-mer frequency, TF over GST control)
- binding signal [5]: 1.21 fold enrichment (6-mer frequency, TF over GST control)
- binding signal [6]: 1.2 fold enrichment (6-mer frequency, TF over GST control)
- binding signal [7]: 1.22 fold enrichment (6-mer frequency, TF over GST control)
- binding signal [8]: 1.14 fold enrichment (6-mer frequency, TF over GST control)
- binding signal [9]: 1.07 fold enrichment (6-mer frequency, TF over GST control)
- binding signal [10]: 1.13 fold enrichment (6-mer frequency, TF over GST control)
- binding signal [11]: 1.07 fold enrichment (6-mer frequency, TF over GST control)
- binding signal [12]: 2 fold enrichment (6-mer frequency, TF over GST control)
- binding signal [13]: 1.24 fold enrichment (6-mer frequency, TF over GST control)
- binding signal [14]: 1.16 fold enrichment (6-mer frequency, TF over GST control)
- binding signal [15]: 1.18 fold enrichment (6-mer frequency, TF over GST control)
- binding signal [16]: 1.32 fold enrichment (6-mer frequency, TF over GST control)
- binding signal [17]: 1.11 fold enrichment (6-mer frequency, TF over GST control)
- binding signal [18]: 1.41 fold enrichment (6-mer frequency, TF over GST control)
- binding signal [19]: 1.22 fold enrichment (6-mer frequency, TF over GST control)
